According to PubChem BioAssay (EPA / NIEHS):
Active and inactive are the calls of the source. How the source made its calls: active means hit-call score of the fitted dose curve at least 0.9, where 1 is the maximum; inactive means score below 0.9.

Experiments:
[1] = BSK_hDFCGF_SRB: Viability Assessment in the BioMAP Diversity Plus: hDFCGF Assay (AID 2283061); settings: primary human foreskin fibroblasts;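 further: cells exposed to compound for 24 h before the read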
Outline: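 Human foreskin primary fibroblasts were treated with compound and assessed 24 h after dosing. Total protein was measured by sulforhodamine B staining (0.1% SRB after 10% TCA fixation, 560 nm read) as a cytotoxicity marker, with bidirectional fitting against DMSO baseline.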

[2] = read-out: TIMP metallopeptidase inhibitor 1 (TIMP1), TIMP1 (gene 7076); test: BSK_hDFCGF_TIMP1: BioMAP Diversity Plus: hDFCGF Assay for TIMP metallopeptidase inhibitor 1 (TIMP1) Biomarker Activity (AID 2283062); settings: primary human foreskin fibroblasts; actives raise or lower the signal
Outline: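 Primary human foreskin fibroblasts in the hDFCGF system were dosed with compound for 24 h, then TIMP-1 was measured by ELISA. Activity was fitted bidirectionally relative to DMSO control; parallel SRB staining assessed cytotoxicity.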

[3] = read-out: Monokine induced gamma interferon (MIG), CXCL9 (gene 4283); test: BSK_hDFCGF_MIG: BioMAP Diversity Plus: hDFCGF Assay for Monokine induced gamma interferon (MIG) Biomarker Activity (AID 2283063); settings: primary human foreskin fibroblasts; actives raise or lower the signal
Outline: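 ELISA read-out of MIG from primary human dermal fibroblasts 24 h post-dosing. Gain or loss of signal fitted bidirectionally, DMSO as baseline.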

[4] = read-out: Matrix Metallopeptidase 1 (MMP1), MMP1 (gene 4312); test: BSK_hDFCGF_MMP1: BioMAP Diversity Plus: hDFCGF Assay for Matrix Metallopeptidase 1 (MMP1) Biomarker Activity (AID 2283064); settings: primary human foreskin fibroblasts; actives raise or lower the signal
Outline: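 MMP1 levels quantified by ELISA 24 h after dosing human dermal fibroblast cultures, with parallel SRB total-protein staining for overt cytotoxicity. Data fitted in both directions against DMSO baseline.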

[5] = read-out: Vascular cell adhesion molecule 1 (VCAM1), VCAM1 (gene 7412); test: BSK_hDFCGF_VCAM1: BioMAP Diversity Plus: hDFCGF Assay for Vascular cell adhesion molecule 1 (VCAM1) Biomarker Activity (AID 2283065); settings: primary human foreskin fibroblasts; actives raise or lower the signal;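 on AC50: VCAM-1 protein level quantified by ELISA after 24 h chemical exposure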
Outline: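 Primary human foreskin fibroblasts (hDFCGF system) were dosed with chemical and VCAM-1 was measured by ELISA 24 h later. Bidirectional curve fitting used DMSO as negative control and activity baseline.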

[6] = read-out: Plasminogen activator inhibitor-1 (PAI1), SERPINE1 (gene 5054); test: BSK_hDFCGF_PAI1: BioMAP Diversity Plus: hDFCGF Assay for Plasminogen activator inhibitor-1 (PAI1) Biomarker Activity (AID 2283066); settings: primary human foreskin fibroblasts; actives raise or lower the signal
Outline: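 ELISA readout of PAI-1 from primary human skin fibroblast cultures, 24 h after compound addition. Gain or loss of signal was fitted bidirectionally against DMSO baseline.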

[7] = read-out: Intercellular Adhesion Molecule 1 (ICAM1), ICAM1 (gene 3383); test: BSK_KF3CT_ICAM1: BioMAP Diversity Plus: KF3CT Assay for Intercellular Adhesion Molecule 1 (ICAM1) Biomarker Activity (AID 2283067); settings: primary human keratinocytes with fibroblasts; actives raise or lower the signal
Outline: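 Human keratinocyte plus foreskin fibroblast primary co-culture was exposed to chemical for 24 h. ICAM-1 was then quantified by ELISA, and the data were fit bidirectionally against DMSO as the negative control and baseline.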

[8] = read-out: Interferon-gamma inducible Protein 10 (IP10), CXCL10 (gene 3627); test: BSK_KF3CT_IP10: BioMAP Diversity Plus: KF3CT Assay for Interferon-gamma inducible Protein 10 (IP10) Biomarker Activity (AID 2283068); settings: primary human keratinocytes with fibroblasts; actives raise or lower the signal
Outline: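 ELISA read-out of IP-10 after 24 h chemical dosing of human skin primary co-culture (keratinocytes, foreskin fibroblasts). Gain or loss of signal relative to DMSO, bidirectional curve fit.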

[9] = BSK_KF3CT_SRB: Viability Assessment in the BioMAP Diversity Plus: KF3CT Assay (AID 2283069); settings: primary human keratinocytes with fibroblasts
Outline: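 Cytotoxicity was gauged by SRB staining (0.1% SRB, 10% TCA fixation, 560 nm) of parallel cultures at 24 h. The cells were primary human skin keratinocytes co-cultured with fibroblasts, and activity was fitted in both directions against DMSO.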

[10] = read-out: Interleukin-1 alpha (IL1a), IL1A (gene 3552); test: BSK_KF3CT_IL1a: BioMAP Diversity Plus: KF3CT Assay for Interleukin-1 alpha (IL1a) Biomarker Activity (AID 2283070); settings: primary human keratinocytes with fibroblasts; actives raise or lower the signal
Outline: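 IL-1a was detected by ELISA 24 h after chemical treatment of a co-culture of human skin keratinocytes and foreskin fibroblasts. Gain or loss of signal was fitted against the DMSO baseline.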

[11] = read-out: TIMP metallopeptidase inhibitor 2 (TIMP2), TIMP2 (gene 7077); test: BSK_KF3CT_TIMP2: BioMAP Diversity Plus: KF3CT Assay for TIMP metallopeptidase inhibitor 2 (TIMP2) Biomarker Activity (AID 2283071); settings: primary human keratinocytes with fibroblasts; actives raise or lower the signal
Outline: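 ELISA readout of TIMP-2 in keratinocyte plus foreskin fibroblast co-cultures (human skin primary cells), 24 h post-dose. Gain or loss of signal fitted relative to DMSO.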

[12] = read-out: Transforming growth factor beta 1 (TGFb1), TGFB1 (gene 7040); test: BSK_KF3CT_TGFb1: BioMAP Diversity Plus: KF3CT Assay for Transforming growth factor beta 1 (TGFb1) Biomarker Activity (AID 2283072); settings: primary human keratinocytes with fibroblasts; actives raise or lower the signal
Outline: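 Read-out: ELISA for TGF-b1 in keratinocyte/foreskin fibroblast human skin co-culture, 24 h after dosing; bidirectional curve fit vs DMSO baseline; gain or loss of signal scored.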

[13] = read-out: C-C motif chemokine 2 (Homo sapiens) (UniProt P13500); test: BSK_KF3CT_MCP1: BioMAP Diversity Plus: KF3CT Assay for Monocyte Chemoattractant Protein 1 (MCP1/CCL2) Biomarker Activity (AID 2283073); settings: primary human keratinocytes with fibroblasts; actives raise or lower the signal
Outline: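 Human keratinocyte plus foreskin fibroblast primary co-culture exposed to chemical for 24 h. MCP-1 levels measured by ELISA. Bidirectional curve fitting relative to DMSO negative control as baseline.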

[14] = read-out: Matrix Metallopeptidase 9 (MMP9), MMP9 (gene 4318); test: BSK_KF3CT_MMP9: BioMAP Diversity Plus: KF3CT Assay for Matrix Metallopeptidase 9 (MMP9) Biomarker Activity (AID 2283074); settings: primary human keratinocytes with fibroblasts; actives raise or lower the signal;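 on AC50: MMP9 protein level quantified by ELISA in the co-culture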
Outline: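 MMP-9 quantified by ELISA after 24 h chemical treatment of primary human skin keratinocyte/fibroblast co-cultures; gain or loss fitted against DMSO, with parallel SRB staining (0.1% SRB, 560 nm) for overt cytotoxicity.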

[15] = read-out: urokinase plasminogen activator (uPA), PLAU (gene 5328); test: BSK_KF3CT_uPA: BioMAP Diversity Plus: KF3CT Assay for urokinase plasminogen activator (uPA) Biomarker Activity (AID 2283075); settings: primary human keratinocytes with fibroblasts; actives raise or lower the signal
Outline: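 ELISA read-out of uPA 24 h after dosing human skin keratinocytes co-cultured with foreskin fibroblasts. Signal change fitted both ways relative to DMSO; sulforhodamine B on parallel cultures marks overt cytotoxicity.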

[16] = read-out: CD40, CD40 (gene 958); test: BSK_LPS_CD40: BioMAP Diversity Plus: LPS Assay for CD40 Biomarker Activity (AID 2283076); settings: primary human HUVEC with PBMC; actives raise or lower the signal
Outline: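 Primary human umbilical vein endothelial cells co-cultured with peripheral blood mononuclear cells, LPS-stimulated, were dosed with chemical and read 24 h later. CD40 levels were measured by ELISA and fitted bidirectionally against DMSO as negative control and baseline.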

[17] = read-out: E-selectin (Homo sapiens) (UniProt P16581); test: BSK_LPS_Eselectin: BioMAP Diversity Plus: LPS Assay for Eselectin Biomarker Activity (AID 2283077); settings: primary human HUVEC with PBMC; actives raise or lower the signal
Outline: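 Human umbilical vein endothelial cells co-cultured with peripheral blood mononuclear cells under LPS stimulation; E-selectin measured by ELISA 24 h after chemical dosing. Activity fitted bidirectionally against DMSO as negative control and baseline.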

[18] = read-out: Interleukin-8 (IL8), CXCL8 (gene 3576); test: BSK_LPS_IL8: BioMAP Diversity Plus: LPS Assay for Interleukin-8 (IL8) Biomarker Activity (AID 2283078); settings: primary human HUVEC with PBMC; actives raise or lower the signal
Outline: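 Human umbilical vein endothelial cells co-cultured with PBMC were stimulated with LPS; IL-8 levels were measured by ELISA 24 h after chemical dosing. Activity was fitted bidirectionally against DMSO as negative control and baseline.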

[19] = read-out: Interleukin-1 alpha (IL1a), IL1A (gene 3552); test: BSK_LPS_IL1a: BioMAP Diversity Plus: LPS Assay for Interleukin-1 alpha (IL1a) Biomarker Activity (AID 2283080); settings: primary human HUVEC with PBMC; actives raise or lower the signal
Outline: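 Human umbilical vein endothelial cells co-cultured with peripheral blood mononuclear cells were LPS-stimulated and exposed to test chemicals for 24 h. IL-1 alpha was quantified by ELISA, with bidirectional curve fitting against DMSO as the negative control and baseline.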

[20] = BSK_LPS_SRB: Viability Assessment in the BioMAP Diversity Plus: LPS Assay (AID 2283079); settings: primary human HUVEC with PBMC;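 further: total protein by sulforhodamine B absorbance as a cytotoxicity measure; measured one day after compound addition; fitted in both directions against DMSO so loss or gain of signal counts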
Outline: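 Human umbilical vein endothelial cells co-cultured with PBMC (LPS system) were dosed for 24 h. Total protein was stained with 0.1% sulforhodamine B after 10% TCA fixation, read at 560 nm, and fitted bidirectionally against DMSO baseline.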

Measured: AC50

Sequence of E-selectin (Homo sapiens) (P16581 whole entry, looked up): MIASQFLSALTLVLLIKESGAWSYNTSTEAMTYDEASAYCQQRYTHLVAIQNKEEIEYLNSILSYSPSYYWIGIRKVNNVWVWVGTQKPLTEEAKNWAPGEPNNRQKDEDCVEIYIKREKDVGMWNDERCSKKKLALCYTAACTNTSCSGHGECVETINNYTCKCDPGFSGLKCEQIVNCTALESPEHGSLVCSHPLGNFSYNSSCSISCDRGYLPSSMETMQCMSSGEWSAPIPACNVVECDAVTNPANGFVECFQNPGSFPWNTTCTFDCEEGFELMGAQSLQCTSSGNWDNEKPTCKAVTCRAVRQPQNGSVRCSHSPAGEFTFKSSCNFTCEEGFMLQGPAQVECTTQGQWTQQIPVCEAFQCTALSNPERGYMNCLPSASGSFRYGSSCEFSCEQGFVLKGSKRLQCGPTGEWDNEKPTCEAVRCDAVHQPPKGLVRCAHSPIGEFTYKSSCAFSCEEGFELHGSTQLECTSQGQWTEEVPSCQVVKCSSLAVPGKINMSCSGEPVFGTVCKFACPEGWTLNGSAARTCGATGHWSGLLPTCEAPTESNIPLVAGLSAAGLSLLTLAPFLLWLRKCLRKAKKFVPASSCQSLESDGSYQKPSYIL

CC(C)N(Cc1ccccc1)C(=O)C(C)(C)C
not listed: [20]
inactive: all other assays above

O=C(O)C1C2CCC(O2)C1C(=O)O (stereo not given)
active: [5] 18.6 µM | [6] 6.83 µM | [20] 18.6 µM | [19] 18.6 µM
not listed: [14]
inactive: all other assays above

Nc1ccc(Cc2ccc(N)cc2)cc1
not listed: [14] | [20]
inactive: all other assays above

O=C1CCCO1
not listed: [14] | [20]
inactive: all other assays above

COC(=O)Nc1nc2ccccc2[nH]1
not listed: [11] | [20]
inactive: all other assays above

CN(C)c1ccc(C(=O)c2ccc(N(C)C)cc2)cc1
active: [12] 5.11 µM | [16] 17 µM | [18] 6.12 µM | [20] 13.4 µM
inactive: all other assays above

ClCCOCCCl
not listed: [11]
inactive: all other assays above

O=C(Nc1ccccc1)c1ccccc1I
not listed: [20]
inactive: all other assays above

O=[N+]([O-])C(Br)(CO)CO
active: [1] 30.5 µM | [2] 32.9 µM | [3] 30.2 µM | [4] 32.3 µM | [5] 26.7 µM | [6] 26.8 µM | [7] 35.8 µM | [8] 34.9 µM | [9] 33.2 µM | [10] 32.5 µM | [11] 28.5 µM | [12] 32 µM | [14] 34.4 µM | [15] 36.8 µM | [16] 29 µM | [17] 32.8 µM | [18] 34.2 µM | [20] 29.6 µM | [19] 34 µM
inactive: [13]

[As]#[In]
not listed: [11]
inactive: all other assays above

Cc1ccc(N=C=O)cc1N=C=O
not listed: [20]
inactive: all other assays above

[Cl-].[Cl-].[Hg+2]
inactive: [19]
active: [1] 12.1 µM | [2] 13.5 µM | [3] 8.14 µM | [4] 11.8 µM | [5] 7.96 µM | [6] 12.2 µM | [7] 20.8 µM | [8] 12.8 µM | [9] 13.2 µM | [10] 30.4 µM | [11] 29.2 µM | [12] 7.74 µM | [13] 20 µM | [15] 13.1 µM | [16] 38.8 µM | [17] 37 µM | [18] 30.9 µM

C[C@]12C=CC3=C4CCC(=O)C=C4CC[C@H]3[C@@H]1CC[C@@H]2O
active: [5] 27.7 µM | [6] 0.164 µM | [16] 20 µM | [17] 4.37 µM
not listed: [20]
inactive: all other assays above
